{
  "source": "PubChem BioAssay (NCATS)",
  "note": "Values without a mark were called inactive. Results filed as inconclusive are left out. The source made the active and inactive calls. Calls come from the whole dose curve; as a rule, active = well fitted curve in the direction sought with a large enough effect; inconclusive = small, poorly fitted or top-dose-only effect, or another doubt; inactive = no such curve, though single readings can be large; an effect the other way counts as inactive or inconclusive.",
  "data": [
    {"experiment": "qHTS to identify inhibitors of the type 1 interferon - major histocompatibility complex class I in skeletal muscle: primary screen against the NCATS LOPAC collection (AID 1347405);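 note: human myoblasts with HiBiT tag on endogenous HLA-B stimulated by IFN-beta; lytic HiBiT luminescence reporting HLA-B protein level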; note: potency is the fitted concentration of half-maximal effect; for activity change, negative = inhibition: % is set by controls: 0 for no effect and ±100 for the full control effect", "conditions": "iHSKM muscle cells, IFN-b-induced MHC-I HiBiT luminescence, 24 h; series mostly up to 45.9 µM; activity change, negative = inhibition: at the top concentration", "how_it_was_run": "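HLA-B HiBiT myoblasts, IFN-b 4 ng/ml, dexamethasone-free medium; compounds 7-pt 1:4.3 titration, top 46 uM final; 24 h at 37 C; Nano-Glo HiBiT lytic reagent, 10 min RT, luminescence.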", "units": {"activity change, negative = inhibition": "%"}, "values": [
      {"smiles": "CCCC[N+]1(C)C2CC(OC(=O)[C@H](CO)c3ccccc3)CC1C1OC12", "note": "(stereo partly specified)", "activity change, negative = inhibition": 3.85},
      {"smiles": "Oc1ccc2c3c1O[C@H]1c4oc5ccccc5c4C[C@@]4(O)C(C2)N(CC2CC2)CCC314", "note": "(stereo partly specified)", "activity change, negative = inhibition": -5.28},
      {"smiles": "O=S1(=O)N(CCN2CC=C(c3c[nH]c4cc(F)ccc34)CC2)c2cccc3c2N1CCC3", "activity change, negative = inhibition": -10},
      {"smiles": "NC(=O)c1cc(N2CC2)c([N+](=O)[O-])cc1[N+](=O)[O-]", "activity change, negative = inhibition": -15.9},
      {"smiles": "Cc1c2ccncc2c(C)c2c1[nH]c1ccccc12", "Potency": "7.08 µM (active)"},
      {"smiles": "CN1CCC(c2c[nH]c3ccc(O)cc23)CC1", "activity change, negative = inhibition": -3.12},
      {"smiles": "CCCN(CCC)CCc1ccc(O)c(O)c1", "activity change, negative = inhibition": -8.32},
      {"smiles": "CCN1C[C@@]2(COC)C3[C@@H](OC)C4[C@@H]1C3([C@@H]1C[C@]3(O)[C@H](OC(=O)c5ccccc5)[C@@H]1[C@]4(OC(C)=O)[C@@H](O)[C@@H]3OC)[C@H](OC)C[C@H]2O", "activity change, negative = inhibition": -0.71},
      {"smiles": "CC(N)[C@H](O)c1ccc(O)c(O)c1", "note": "(stereo partly specified)", "activity change, negative = inhibition": -18.4},
      {"smiles": "NNC(=O)c1ccc(O)cc1", "activity change, negative = inhibition": -10.2},
      {"smiles": "O=c1ccc2[nH]cc(C3=CCNCC3)c2[nH]1", "activity change, negative = inhibition": -2.34},
      {"smiles": "C#CCN[C@H](C)Cc1ccccc1", "activity change, negative = inhibition": 2.36},
      {"smiles": "NC(N)=NOCC[C@H](N)C(=O)O", "activity change, negative = inhibition": -8.89},
      {"smiles": "CC(C)(O)[C@@H]1C2OC(=O)[C@@H]1[C@]1(O)C[C@H]3O[C@]34C(=O)O[C@H]2[C@]14C", "note": "(tested in a mixture with another compound)", "activity change, negative = inhibition": 0.712},
      {"smiles": "CO[C@H]1CC=C2CCN3CCC4=C(CC(=O)OC4)[C@]23C1", "activity change, negative = inhibition": -7.58},
      {"smiles": "NCC(CP(=O)(O)O)c1ccc(Cl)cc1", "note": "(stereo unspecified)", "activity change, negative = inhibition": -11},
      {"smiles": "CCCN1CCc2cccc3c2[C@H]1Cc1ccc(O)c(O)c1-3", "activity change, negative = inhibition": -29.9},
      {"smiles": "NC(=O)COc1c(F)cc(SCCNS(=O)(=O)c2ccccc2)cc1F", "activity change, negative = inhibition": -15.8},
      {"smiles": "C[N+]1(C)C2CCC1CC(OC(=O)c1c[nH]c3ccccc13)C2", "note": "(stereo unspecified)", "activity change, negative = inhibition": -0.653},
      {"smiles": "Oc1ccc2c3c1O[C@H]1c4[nH]c5ccccc5c4C[C@@]4(O)C(C2)N(CC2CC2)CCC314", "note": "(stereo partly specified)", "activity change, negative = inhibition": 2.64},
      {"smiles": "CCCN(CCC)C1CCc2cccc(O)c2C1", "note": "(stereo unspecified)", "activity change, negative = inhibition": -12.1},
      {"smiles": "O=C1/C(=C/c2ccccc2)C[C@@]2(O)[C@H]3Cc4ccc(O)c5c4[C@@]2(CCN3CC2CC2)[C@H]1O5", "Potency": "2 µM (active)"},
      {"smiles": "NCCc1c[nH]c2ccc(C(N)=O)cc12", "activity change, negative = inhibition": -2.24},
      {"smiles": "C[N+](C)(C)CCOC(=O)CBr", "activity change, negative = inhibition": -4.47},
      {"smiles": "O=C(NC1CN2CCC1CC2)c1cc2ccoc2cn1", "note": "(stereo unspecified)", "activity change, negative = inhibition": -13.4},
      {"smiles": "CC1(C(=O)O)C2CCC(O2)C1(C)C(=O)O", "note": "(stereo unspecified)", "Potency": "12.6 µM (active)"},
      {"smiles": "NCCc1ccc(S(=O)(=O)F)cc1", "activity change, negative = inhibition": 5.21},
      {"smiles": "C=CCN1CCC23c4c5ccc(O)c4O[C@H]2C(=O)CC[C@@]3(O)C1C5", "note": "(stereo partly specified)", "activity change, negative = inhibition": -3.79}
    ]},
    {"experiment": "qHTS for inhibitors of adenylyl cyclases using a fission yeast platform: a pilot screen against the NCATS LOPAC library (AID 1347410);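 note: plate controls were DMSO vehicle for no effect and DPI positive control for full effect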", "conditions": "S. pombe CHP2027, fbp1-GFP fluorescence, 18 h; series mostly up to 57.5 µM; activity, positive = inhibition (GFP gain): at the top concentration", "how_it_was_run": "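Fission yeast qHTS: CHP2027 cells (AC9-GNAS-PDE4D2, fbp1-GFP), 5x10^6 cells/mL working density, EMM + His/Lys/Ura; LOPAC at up to 57 µM final; 18 h dark, 30C; GFP by laser cytometry. DPI positive control, DMSO vehicle.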", "values": [
      {"smiles": "CCCCCCCCCCCCCC(=O)O[C@@H]1[C@@H](C)[C@@]2(O)[C@@H](C=C(CO)C[C@@]3(O)C(=O)C(C)=C[C@@H]23)C2C(C)(C)[C@@]21OC(C)=O", "note": "(stereo partly specified)", "activity, positive = inhibition (GFP gain)": "0.777%"},
      {"smiles": "O=[N+]([O-])c1ccc2nc(N3CCNCC3)ccc2c1", "activity, positive = inhibition (GFP gain)": "-0.438%"},
      {"smiles": "CCCC[N+]1(C)C2CC(OC(=O)[C@H](CO)c3ccccc3)CC1C1OC12", "note": "(stereo partly specified)", "activity, positive = inhibition (GFP gain)": "-0.438%"},
      {"smiles": "O=[N+]([O-])c1cc(O)c(O)c([N+](=O)[O-])c1", "activity, positive = inhibition (GFP gain)": "0.837%"},
      {"smiles": "Oc1ccc2c3c1O[C@H]1c4oc5ccccc5c4C[C@@]4(O)C(C2)N(CC2CC2)CCC314", "note": "(stereo partly specified)", "activity, positive = inhibition (GFP gain)": "-0.007%"},
      {"smiles": "O=C1CC[C@@]2(O)C3Cc4ccc(O)c5c4C2(CCN3CC2CC2)[C@H]1O5", "note": "(stereo partly specified)", "activity, positive = inhibition (GFP gain)": "-0.438%"},
      {"smiles": "O=S1(=O)N(CCN2CC=C(c3c[nH]c4cc(F)ccc34)CC2)c2cccc3c2N1CCC3", "activity, positive = inhibition (GFP gain)": "0.165%"},
      {"smiles": "Ic1ccccc1CNC1C2CCN(CC2)C1C(c1ccccc1)c1ccccc1", "note": "(stereo unspecified)", "activity, positive = inhibition (GFP gain)": "-0.438%"},
      {"smiles": "C[C@]12Cc3cn4c(nc3C=C1CCC1C2CC[C@@]2(C)[C@H]1CC[C@@]2(O)C#N)nc1ccccc14", "note": "(stereo partly specified)", "activity, positive = inhibition (GFP gain)": "0.359%"},
      {"smiles": "CN1CCC[C@@H]1Cc1c[nH]c2ccc(Nc3ncccc3[N+](=O)[O-])cc12", "activity, positive = inhibition (GFP gain)": "0.322%"},
      {"smiles": "NC(=O)c1cc(N2CC2)c([N+](=O)[O-])cc1[N+](=O)[O-]", "activity, positive = inhibition (GFP gain)": "-0.438%"},
      {"smiles": "Cc1c2ccncc2c(C)c2c1[nH]c1ccccc12", "activity, positive = inhibition (GFP gain)": "12.5%"},
      {"smiles": "CN1CCC(c2c[nH]c3ccc(O)cc23)CC1", "activity, positive = inhibition (GFP gain)": "0.0673%"},
      {"smiles": "CCCN(CCC)CCc1ccc(O)c(O)c1", "activity, positive = inhibition (GFP gain)": "-0.438%"},
      {"smiles": "CCN1C[C@@]2(COC)C3[C@@H](OC)C4[C@@H]1C3([C@@H]1C[C@]3(O)[C@H](OC(=O)c5ccccc5)[C@@H]1[C@]4(OC(C)=O)[C@@H](O)[C@@H]3OC)[C@H](OC)C[C@H]2O", "activity, positive = inhibition (GFP gain)": "-0.438%"},
      {"smiles": "CC(C)(C)c1cc(C=C(C#N)C#N)cc(C(C)(C)C)c1O", "activity, positive = inhibition (GFP gain)": "0.193%"},
      {"smiles": "CC(N)[C@H](O)c1ccc(O)c(O)c1", "note": "(stereo partly specified)", "activity, positive = inhibition (GFP gain)": "-0.438%"},
      {"smiles": "NNC(=O)c1ccc(O)cc1", "activity, positive = inhibition (GFP gain)": "-0.438%"},
      {"smiles": "O=c1ccc2[nH]cc(C3=CCNCC3)c2[nH]1", "activity, positive = inhibition (GFP gain)": "-0.0673% [at 57.5 µM, yeast expressing mammalian AC9 and human GNAS]"},
      {"smiles": "C#CCN[C@H](C)Cc1ccccc1", "activity, positive = inhibition (GFP gain)": "0.183%"},
      {"smiles": "NC(N)=NOCC[C@H](N)C(=O)O", "activity, positive = inhibition (GFP gain)": "0.898%"},
      {"smiles": "CC(C)(O)[C@@H]1C2OC(=O)[C@@H]1[C@]1(O)C[C@H]3O[C@]34C(=O)O[C@H]2[C@]14C", "note": "(tested in a mixture with another compound)", "activity, positive = inhibition (GFP gain)": "-0.438%"},
      {"smiles": "CO[C@H]1CC=C2CCN3CCC4=C(CC(=O)OC4)[C@]23C1", "activity, positive = inhibition (GFP gain)": "-0.438%"},
      {"smiles": "NCC(CP(=O)(O)O)c1ccc(Cl)cc1", "note": "(stereo unspecified)", "activity, positive = inhibition (GFP gain)": "-0.438%"},
      {"smiles": "CCCN1CCc2cccc3c2[C@H]1Cc1ccc(O)c(O)c1-3", "activity, positive = inhibition (GFP gain)": "-0.438%"},
      {"smiles": "NC(=O)COc1c(F)cc(SCCNS(=O)(=O)c2ccccc2)cc1F", "activity, positive = inhibition (GFP gain)": "-0.438%"},
      {"smiles": "C[N+]1(C)C2CCC1CC(OC(=O)c1c[nH]c3ccccc13)C2", "note": "(stereo unspecified)", "activity, positive = inhibition (GFP gain)": "1.55%"},
      {"smiles": "Oc1ccc2c3c1O[C@H]1c4[nH]c5ccccc5c4C[C@@]4(O)C(C2)N(CC2CC2)CCC314", "note": "(stereo partly specified)", "activity, positive = inhibition (GFP gain)": "4.38%"},
      {"smiles": "CCCN(CCC)C1CCc2cccc(O)c2C1", "note": "(stereo unspecified)", "activity, positive = inhibition (GFP gain)": "-0.438%"},
      {"smiles": "O=C1/C(=C/c2ccccc2)C[C@@]2(O)[C@H]3Cc4ccc(O)c5c4[C@@]2(CCN3CC2CC2)[C@H]1O5", "activity, positive = inhibition (GFP gain)": "0.0997%"},
      {"smiles": "NCCc1c[nH]c2ccc(C(N)=O)cc12", "activity, positive = inhibition (GFP gain)": "-0.438%"},
      {"smiles": "C[N+](C)(C)CCOC(=O)CBr", "activity, positive = inhibition (GFP gain)": "-0.438%"},
      {"smiles": "O=C(NC1CN2CCC1CC2)c1cc2ccoc2cn1", "note": "(stereo unspecified)", "activity, positive = inhibition (GFP gain)": "0.211% [at 57.5 µM, yeast expressing mammalian AC9 and human GNAS]"},
      {"smiles": "CN1CCc2cc(O)cc3c2[C@H]1Cc1ccc(O)c(O)c1-3", "activity, positive = inhibition (GFP gain)": "0.0162%"},
      {"smiles": "CC1(C(=O)O)C2CCC(O2)C1(C)C(=O)O", "note": "(stereo unspecified)", "activity, positive = inhibition (GFP gain)": "2.73%"},
      {"smiles": "CN(N=O)c1cc(O)ccc1O", "activity, positive = inhibition (GFP gain)": "-0.438%"},
      {"smiles": "NCCc1ccc(S(=O)(=O)F)cc1", "activity, positive = inhibition (GFP gain)": "0.128%"},
      {"smiles": "C=CCN1CCC23c4c5ccc(O)c4O[C@H]2C(=O)CC[C@@]3(O)C1C5", "note": "(stereo partly specified)", "activity, positive = inhibition (GFP gain)": "-0.438%"}
    ]}
  ]
}
